These results are taken from PubChem BioAssay (NCATS).

Inconclusive results are not listed. A number with no mark means an inactive call. The source made the active and inactive calls. Calls follow the shape of the dose curve; as a rule, active = well fitted curve in the direction sought with a large enough effect; inconclusive = small, poorly fitted or top-dose-only effect, or another doubt; inactive = no such curve, though single readings can be large; an effect the other way counts as inactive or inconclusive.

Assay [1] is described as follows: Quantitative High-Throughput drug screen in 47 multiple myeloma cell lines against the NCATS MIPE library collection: KMS26_JCRB cell viability assay (AID 1918975). Also: nearly all actives have a fitted effect of over 45% in size. The method in brief: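 Luminescent ATP measurement with CellTiter-Glo gives viability, scaled between DMSO-only wells (100%) and media-only wells (0%). Cells, 500 per well, faced library compounds for 48 hours at 37C.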

Assay [2] in a line: Quantitative High-Throughput drug screen in 47 multiple myeloma cell lines against the NCATS MIPE library collection: MMM1_PLB cell viability assay (AID 1918976). Also: nearly all actives have a fitted effect of over 35% in size. The method, boiled down: (§1)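 Plated at 500 cells per well, myeloma lines received MIPE 4.0 compounds by pin tool. Following 48 h culture at 37 °C, CellTiter-Glo luminescence gave viability relative to DMSO and media-only controls.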

The nature of assay [3]: Quantitative High-Throughput drug screen in 47 multiple myeloma cell lines against the NCATS MIPE library collection: NCIH929_DSMZ cell viability assay (AID 1918978). Also: nearly all actives have a fitted effect of over 35% in size. The method, boiled down:
as §1

The nature of assay [4]: Quantitative High-Throughput drug screen in 47 multiple myeloma cell lines against the NCATS MIPE library collection: MM1S_ATCC cell viability assay (AID 1918980). Also: nearly all actives have a fitted effect of over 45% in size. The method in brief:
as §1

Assay [5] is described as follows: Quantitative High-Throughput drug screen in 47 multiple myeloma cell lines against the NCATS MIPE library collection: LP1_DSMZ cell viability assay (AID 1918982). Also: nearly all actives have a fitted effect of over 35% in size. The method in brief: as §1
Assay [6] is described as follows: Quantitative High-Throughput drug screen in 47 multiple myeloma cell lines against the NCATS MIPE library collection: KMS28PE_JCRB cell viability assay (AID 1918983). Also: nearly all actives have a fitted effect of over 35% in size. The method in brief: as §1
A short description of assay [7]: Quantitative High-Throughput drug screen in 47 multiple myeloma cell lines against the NCATS MIPE library collection: L363_DSMZ cell viability assay (AID 1918984). Also: nearly all actives have a fitted effect of over 40% in size. The method, boiled down: as §1
A short description of assay [8]: Quantitative High-Throughput drug screen in 47 multiple myeloma cell lines against the NCATS MIPE library collection: MOLP8_DSMZ cell viability assay (AID 1918977). Also: nearly all actives have a fitted effect of over 45% in size. The method in brief:
as §1

A short description of assay [9]: Quantitative High-Throughput drug screen in 47 multiple myeloma cell lines against the NCATS MIPE library collection: MM1R_ATCC cell viability assay (AID 1918981). Also: nearly all actives have a fitted effect of over 35% in size. The method in brief: as §1
The nature of assay [10]: Quantitative High-Throughput drug screen in 47 multiple myeloma cell lines against the NCATS MIPE library collection: OCIMY1_PLB cell viability assay (AID 1918979). Also: nearly all actives have a fitted effect of over 35% in size. As to viability: series mostly up to about 46 µM. The method in brief:
as §1
Potency is read from the fitted curve at half-maximal effect.

`CC1(O)CC(c2nc(-c3ccc4ccc(-c5ccccc5)nc4c3)c3c(N)nccn23)C1` (centres undefined): the Potency in assay [1] is 0.833 µM (active); in [2] it was 0.209 µM (active); in assay [3], 0.187 µM (active); in [4], 0.132 µM (active); in assay [5] it was 0.235 µM (active); in assay [6], 0.264 µM (active). For the same compound, the Potency in [7] was 0.662 µM (active).

Take `Nc1nc(NCCNc2ncc(-n3ccnc3)c(-c3ccc(Cl)cc3Cl)n2)ccc1[N+](=O)[O-]`: the Potency in [1] is 16.6 µM (active); in [8], 16.6 µM (active); in [3] it was 1.18 µM (active); in [4] it was 2.35 µM (active); in assay [9], 16.6 µM (active); in [5] it was 11.8 µM (active). The Potency in assay [6] is 23.5 µM (active); in assay [7], 5.26 µM (active).

As for `CCCCOc1c(C(=O)c2c(F)cc(C)cc2F)cnc2n[nH]cc12`, the Potency in assay [1] was 3.72 µM (active); in [8], 2.96 µM (active); in assay [3], 1.32 µM (active); in assay [4], 2.09 µM (active); in assay [5], 3.32 µM (active); in assay [6] it was 5.9 µM (active). Besides, the Potency in assay [7] is 3.32 µM (active).

With `O=c1[nH]c(=O)n(C2CCCO2)cc1F` (centres undefined), the Potency entry in assay [1], in assay [3], in assay [10], in assay [9], in [6] and in [7] was “inactive” in each case.

On to `Cn1c(CNc2ccc(C(=N)N)cc2)nc2cc(C(=O)N(CCC(=O)O)c3ccccn3)ccc21`, for which the Potency result in [1], in [8], in [9], in [6] and in assay [7] was “inactive” throughout. Besides, the Potency in assay [4] was 14.4 µM (active).

As to `CNC(=O)c1ccc(-c2cnc3ncc(Cc4ccc5ncccc5c4)n3n2)cc1F`, the Potency result in assay [1], in [3], in assay [10], in [4], in assay [5] and in [6] was “inactive” in each case. Further, the Potency result in [7] is “inactive”.

Regarding `Cc1c(CN2CCN(S(C)(=O)=O)CC2)sc2c(N3CCOCC3)nc(-c3cnc(N)nc3)nc12`, the Potency is 0.187 µM (active) in assay [1]; 0.0053 µM (active) in [3]; 0.0418 µM (active) in assay [10]; 0.0132 µM (active) in assay [4]; 0.0264 µM (active) in assay [9]; 0.0209 µM (active) in assay [6].

Regarding `O=C(C=Cc1cccnc1)NCCCCC1CCN(C(=O)c2ccccc2)CC1`, the Potency in [1] is 0.0053 µM (active); in assay [3] it was 0.0132 µM (active); in assay [4], 0.0296 µM (active); in assay [6], 0.132 µM (active). Moreover, in [8], the Potency entry was “inactive”.

Regarding `COc1cc2c(Nc3ccc(NC(=O)c4ccccc4)cc3)ncnc2cc1OCCCN1CCOCC1`, the Potency was 37.2 µM (active) in assay [1], 16.6 µM (active) in assay [3], 23.5 µM (active) in [10] and 23.5 µM (active) in [9]. Moreover, the Potency result in assay [7] was “inactive”.

In the case of `Cc1cc(Nc2ncnc3ccc(-c4ccc(CNCCS(C)(=O)=O)o4)cc23)ccc1Oc1ccn2ncnc2c1`, the Potency in assay [1] is 26.4 µM (active); in assay [8] it was 20.9 µM (active); in assay [3], 4.18 µM (active); in assay [4], 5.9 µM (active); in [9] it was 20.9 µM (active); in assay [6] it was 23.5 µM (active). In addition, the Potency in [7] was 0.372 µM (active).

`N#Cc1c(O)c2c(-c3ccc(-c4ccccc4O)cc3)csc2[nH]c1=O`: the Potency result in assay [1], in assay [8], in assay [3], in assay [9], in [5] and in assay [7] was “inactive” in each case. Further, the Potency was 16.6 µM (active) in [4] and 13.2 µM (active) in assay [6].

Take `Nc1nc(Nc2ccc(S(N)(=O)=O)cc2)nn1C(=O)c1c(F)cccc1F`: the Potency in [1] is 7.43 µM (active); in assay [3] it was 4.18 µM (active); in [4], 7.43 µM (active); in assay [9] it was 6.62 µM (active); in assay [5] it was 8.33 µM (active); in [6], 8.33 µM (active). Moreover, the Potency in [7] is 2.96 µM (active).

Regarding `C1Cc2[nH]nc(-c3nn[nH]n3)c2C1`, the Potency entry in assay [1], in [3], in assay [4], in [9], in [5] and in assay [6] was “inactive” in each case. Moreover, the Potency result in assay [7] was “inactive”.

For `COC(=O)C1=C(C)NC(C)=C(C(=O)OCCN2CCN(C(c3ccccc3)c3ccccc3)CC2)C1c1cccc([N+](=O)[O-])c1` (centres undefined), the Potency entry in assay [1], in assay [3], in [10], in [9], in assay [6] and in assay [7] was “inactive” throughout.

With `CC[C@H](CO)Nc1nc(NCc2ccccc2)c2ncn(C(C)C)c2n1`, the Potency is 33.2 µM (active) in assay [1]; 10.5 µM (active) in assay [3]; 20.9 µM (active) in [4]; 26.4 µM (active) in assay [9]; 26.4 µM (active) in assay [5].

`COc1cc2ncn(-c3cc(OCc4ccccc4C(F)(F)F)c(C(N)=O)s3)c2cc1OC`: the Potency in assay [1] is 18.7 µM (active); in assay [3], 7.43 µM (active); in [4], 3.32 µM (active); in assay [9], 18.7 µM (active); in [6] it was 16.6 µM (active).

Consider `Cc1coc2c1C(=O)C(=O)c1c-2ccc2c1CCCC2(C)C`, for which the Potency was 2.96 µM (active) in assay [1]; 13.2 µM (active) in assay [3]; 16.6 µM (active) in assay [10]; 4.18 µM (active) in assay [5]; 0.0418 µM (active) in assay [7].

Turning to `CC(C)[C@H](C(=O)Nc1ccc(C(=O)NO)cc1)c1ccccc1`, the Potency in assay [1] is 3.32 µM (active); in [8], 0.526 µM (active); in [3], 0.526 µM (active); in assay [4] it was 0.662 µM (active); in [9] it was 0.526 µM (active); in assay [6] it was 0.833 µM (active).

As to `Cc1cccc(C=NNc2cc(N3CCOCC3)nc(OCCc3ccccn3)n2)c1`, the Potency in assay [1] was 0.118 µM (active); in assay [3] it was 14.8 µM (active); in [4], 16.6 µM (active); in [9] it was 6.62 µM (active); in assay [7], 0.235 µM (active).

Consider `CN(C)CCCN=c1c2ccccc2n(C)c2[nH]c(=O)n(C)c(=O)c12`, for which the Potency in assay [1] is 26.4 µM (active); in [8] it was 6.62 µM (active); in [3], 11.8 µM (active); in assay [4] it was 3.72 µM (active); in assay [9], 18.7 µM (active); in assay [6], 16.6 µM (active).
